Some test systems named below: SR leukemia; RPMI-8226 leukemia; OVCAR-8 ovarian; OVCAR-5 ovarian; OVCAR-4 ovarian; SK-OV-3 ovarian; IGROV1 ovarian; OVCAR-3 ovarian; HS 578T breast; NCI/ADR-RES ovarian; T-47D breast; BT-549 breast; MDA-MB-435 melanoma; SW-620 colon; MCF7 breast; HCT-116 colon; HCC-2998 colon; KM12 colon.
Assay in all cases: NCI-60 one-dose screen, 48 h (100 = growth as untreated, 0 = no growth, -100 = all killed)

Each structure is given as a SMILES string. About 83,000 compounds went through this panel and 20% of them were active in at least one assay; those are over-represented in the sample as a whole.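 Results are percent growth after 48 hours of single-concentration exposure. 100 means growth as in untreated cells, lower positive values show inhibition; negative values down to -100 show cell death.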 A number with no mark means an inactive call. The source made the active and inactive calls. How the source made its calls: active means growth percent below 10; inactive means the rest.

Take `COc1ccc(/C=C2\COc3ccc(O)c(O)c3C2=O)c(OC)c1OC`: the growth is 9.47% (active) with SR leukemia (10 µM unless noted); -23.6% (active) in the assay with RPMI-8226 leukemia (10 µM unless noted); 8.41% (active) in the assay with OVCAR-8 ovarian (10 µM unless noted); 36.2% with OVCAR-5 ovarian (10 µM unless noted); 27.8% in the assay with OVCAR-4 ovarian (10 µM unless noted); 67% in the assay on SK-OV-3 ovarian (10 µM unless noted). Besides, the growth in the assay on IGROV1 ovarian (10 µM unless noted) was 16.9%; in the assay with OVCAR-3 ovarian (10 µM unless noted) it was 9.03% (active); in the assay on HS 578T breast (10 µM unless noted), 27.9%; in the assay with NCI/ADR-RES ovarian (10 µM unless noted), 27%; with T-47D breast (10 µM unless noted), 12.1%; with BT-549 breast (10 µM unless noted), 46.9%. The growth in the assay on MDA-MB-435 melanoma (10 µM unless noted) is 8.59% (active); in the assay on SW-620 colon (10 µM unless noted), 9.64% (active); with MCF7 breast (10 µM unless noted) it was 14.8%; in the assay on HCT-116 colon (10 µM unless noted), 14.6%; with HCC-2998 colon (10 µM unless noted), 65.6%.

For `CC[C@H](C)[C@H](NC(=O)[C@@H](N)CCC(N)=O)C(=O)N[C@@H](Cc1ccc(O)cc1)C(=O)N[C@@H](CCCCN)C(=O)N[C@@H](CCCCN)C(=O)N[C@@H](Cc1ccc(O)cc1)C(=O)N[C@@H](CCCNC(=N)N)C(=O)N[C@H](C(=O)N[C@@H](Cc1c[nH]c2ccccc12)C(=O)N[C@@H](Cc1ccc(O)cc1)C(=O)N[C@@H](CCCNC(=N)N)C(=O)N[C@@H](CCCCN)C(=O)N[C@@H](C)C(=O)N[C@@H](Cc1c[nH]c2ccccc12)C(=O)N[C@@H](CCCCN)C(=O)N[C@H](C(=O)N[C@@H](CC(C)C)C(=O)NCC(=O)N[C@@H](CCCCN)C(=O)N[C@H](C(N)=O)C(C)C)C(C)C)[C@@H](C)O`, the growth with SR leukemia (10 µM unless noted) is 37.8%; in the assay with RPMI-8226 leukemia (10 µM unless noted), 17.9%; in the assay with OVCAR-8 ovarian (10 µM unless noted) it was 13%; with OVCAR-5 ovarian (10 µM unless noted), 56.6%; with OVCAR-4 ovarian (10 µM unless noted), 73.5%; with SK-OV-3 ovarian (10 µM unless noted), 42.8%. The growth was -33.4% (active) with IGROV1 ovarian (10 µM unless noted); -1.52% (active) in the assay on OVCAR-3 ovarian (10 µM unless noted); -13% (active) in the assay on HS 578T breast (10 µM unless noted); -2.5% (active) in the assay with NCI/ADR-RES ovarian (10 µM unless noted); -47% (active) in the assay on T-47D breast (10 µM unless noted); 16.3% in the assay with BT-549 breast (10 µM unless noted). Besides, the growth in the assay on MDA-MB-435 melanoma (10 µM unless noted) was 17.9%; in the assay on SW-620 colon (10 µM unless noted), 47.2%; in the assay with MCF7 breast (10 µM unless noted), -68.3% (active); with HCT-116 colon (10 µM unless noted), 28.7%; with HCC-2998 colon (10 µM unless noted) it was 87.5%.

Take `Clc1ccc(CNc2ccc3nc(CCC4CCCCC4)[nH]c3c2)cc1`: the growth is 26.2% with SR leukemia (10 µM unless noted); -6.18% (active) with RPMI-8226 leukemia (10 µM unless noted); 65.3% in the assay on OVCAR-8 ovarian (10 µM unless noted); 53% in the assay with OVCAR-5 ovarian (10 µM unless noted); 32.3% in the assay with OVCAR-4 ovarian (10 µM unless noted); 78.9% in the assay with SK-OV-3 ovarian (10 µM unless noted). Moreover, the growth is 45.9% in the assay on IGROV1 ovarian (10 µM unless noted); 69.6% in the assay on OVCAR-3 ovarian (10 µM unless noted); 78.8% in the assay with HS 578T breast (10 µM unless noted); 54.7% with NCI/ADR-RES ovarian (10 µM unless noted); 24.3% in the assay with T-47D breast (10 µM unless noted); 83.3% with BT-549 breast (10 µM unless noted). Further, the growth with MDA-MB-435 melanoma (10 µM unless noted) was 66.4%; in the assay on SW-620 colon (10 µM unless noted), 26.2%; with MCF7 breast (10 µM unless noted), 37.9%; with HCT-116 colon (10 µM unless noted), 36.2%; in the assay with HCC-2998 colon (10 µM unless noted), -57.6% (active); with KM12 colon (10 µM unless noted), 50.7%.

With `Nc1[nH]nc(Nc2ccccc2)c1-c1nc2ccccc2s1`, the growth in the assay with SR leukemia (10 µM unless noted) was 13.6%; in the assay with RPMI-8226 leukemia (10 µM unless noted), 24%; with OVCAR-8 ovarian (10 µM unless noted), 38.4%; in the assay on OVCAR-5 ovarian (10 µM unless noted) it was 34.5%; in the assay with OVCAR-4 ovarian (10 µM unless noted) it was 29.5%; in the assay with SK-OV-3 ovarian (10 µM unless noted), 48.8%. Also, the growth with IGROV1 ovarian (10 µM unless noted) was 28.5%; in the assay on OVCAR-3 ovarian (10 µM unless noted), 25.3%; with HS 578T breast (10 µM unless noted), 47.2%; in the assay on NCI/ADR-RES ovarian (10 µM unless noted), 30%; with T-47D breast (10 µM unless noted), 2.9% (active); in the assay with BT-549 breast (10 µM unless noted), 38.1%. Besides, the growth was 22.8% in the assay with MDA-MB-435 melanoma (10 µM unless noted); 15.5% in the assay on SW-620 colon (10 µM unless noted); 12.4% in the assay on MCF7 breast (10 µM unless noted); 3.73% (active) in the assay on HCT-116 colon (10 µM unless noted); 18.3% with HCC-2998 colon (10 µM unless noted).

As for `O=C(/C=C/c1cccc(Oc2ccc(Cl)cc2)c1)c1ccccc1`, the growth with SR leukemia (10 µM) is 53.5%; with SR leukemia (100 µM), -25.1% (active); in the assay on RPMI-8226 leukemia (10 µM), 0.961% (active); in the assay on RPMI-8226 leukemia (100 µM), -30.3% (active); in the assay with OVCAR-8 ovarian (10 µM), 91.8%; in the assay with OVCAR-8 ovarian (100 µM) it was -50.8% (active). In addition, the growth was 96% in the assay with OVCAR-5 ovarian (10 µM); -82.2% (active) with OVCAR-5 ovarian (100 µM); 90.3% with OVCAR-4 ovarian (10 µM); -80.1% (active) in the assay with OVCAR-4 ovarian (100 µM); 114% in the assay on SK-OV-3 ovarian (10 µM); -93.7% (active) in the assay with SK-OV-3 ovarian (100 µM). Moreover, the growth was 102% in the assay on IGROV1 ovarian (10 µM); -49.9% (active) with IGROV1 ovarian (100 µM); 93.3% in the assay with OVCAR-3 ovarian (10 µM); -94.3% (active) in the assay with OVCAR-3 ovarian (100 µM); 97.5% with HS 578T breast (10 µM); -28.2% (active) in the assay on HS 578T breast (100 µM). In addition, the growth is 98.8% with NCI/ADR-RES ovarian (10 µM); -46.5% (active) with NCI/ADR-RES ovarian (100 µM); 77% with T-47D breast (10 µM); -72% (active) in the assay on T-47D breast (100 µM); 102% with BT-549 breast (10 µM); -61.3% (active) in the assay with BT-549 breast (100 µM). Also, the growth in the assay on MDA-MB-435 melanoma (10 µM) was 94.8%; in the assay with MDA-MB-435 melanoma (100 µM), -84.8% (active); in the assay on SW-620 colon (10 µM), 19.7%; in the assay with SW-620 colon (100 µM), -69.7% (active); with MCF7 breast (10 µM) it was 11.5%; with MCF7 breast (100 µM), -45.3% (active). Further, the growth in the assay on HCT-116 colon (10 µM) was 55.9%; in the assay with HCT-116 colon (100 µM), -82.2% (active); with HCC-2998 colon (10 µM), 107%; with HCC-2998 colon (100 µM), -97.8% (active).

Take `CN(C)CCNc1ncc(F)c(-c2cnc3cc(-c4cnn(C)c4)ccn23)n1`: the growth with SR leukemia (0.005 µM) was 99.9%; in the assay on SR leukemia (30 µM), 5.34% (active); in the assay with RPMI-8226 leukemia (10 µM unless noted), 98.3% [0.005 µM]; with OVCAR-8 ovarian (0.005 µM), 99.9%; in the assay on OVCAR-8 ovarian (30 µM) it was 54.3%; with OVCAR-5 ovarian (0.005 µM), 99.7%. For the same compound, the growth in the assay with OVCAR-5 ovarian (30 µM) was 64.5%; in the assay with OVCAR-4 ovarian (0.005 µM), 105%; in the assay with OVCAR-4 ovarian (30 µM), 38.6%; in the assay with SK-OV-3 ovarian (10 µM unless noted), 21% [30 µM]; with IGROV1 ovarian (0.005 µM) it was 108%; with IGROV1 ovarian (30 µM) it was 22.6%. The growth is 109% in the assay with OVCAR-3 ovarian (0.005 µM); 75.3% with OVCAR-3 ovarian (30 µM); 101% in the assay on HS 578T breast (0.005 µM); 60% in the assay with HS 578T breast (30 µM); 101% in the assay with NCI/ADR-RES ovarian (0.005 µM); 62.3% in the assay with NCI/ADR-RES ovarian (30 µM). Further, the growth in the assay with T-47D breast (0.005 µM) was 110%; in the assay on T-47D breast (30 µM) it was 81.7%; in the assay on BT-549 breast (0.005 µM), 97.8%; in the assay on BT-549 breast (30 µM), 69.4%; in the assay with MDA-MB-435 melanoma (0.005 µM), 101%; in the assay with MDA-MB-435 melanoma (30 µM), 43.1%. The growth in the assay on SW-620 colon (0.005 µM) is 103%; in the assay with SW-620 colon (30 µM), 25.7%; with MCF7 breast (0.005 µM), 93.9%; in the assay with MCF7 breast (30 µM), 49.5%; with HCT-116 colon (0.005 µM), 100%; in the assay on HCT-116 colon (30 µM), 24.3%. Also, the growth in the assay on HCC-2998 colon (0.005 µM) was 116%; with HCC-2998 colon (30 µM) it was 54.5%; with KM12 colon (0.005 µM), 87.8%; in the assay with KM12 colon (30 µM) it was 10.7%.

For the origin of these results see PubChem BioAssay (NCI).
